S1P2 ag: activates the human S1P2 receptor | AID 729 | S1P2-expressing cell line, agonist reporter read-out | activation, % at 4.5 µM | actives 0.46% (n = 97,000) | O95136; in the data active = activation above about 16%
GALR2 agonist: activates the human galanin receptor 2; AID 803; O43603; activation, % (no concentration beside the values); GALR2-expressing cells, agonist activation read-out; actives 0.48% (n = 140,000); in the data active = activation above about 5%, passing the limit was not always enough
S1P2 antag: blocks the human S1P2 receptor; actives 0.21% (n = 97,000); O95136; inhibition, % at 5 µM; cell-based S1P2 antagonist assay, inhibition at 5 uM; in the data active = inhibition above about 45%;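 also: CRE beta-lactamase reporter cells expressing human S1P2 stimulated with S1P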
FAK blocker: blocks human focal adhesion kinase activity. inhibition, %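 (tested at 7 µM)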. biochemical FAK kinase activity assay. actives 0.84% (n = 97,000). AID 727. Q05397; in the data active = inhibition above about 19%
Target sequence (Q05397 whole entry, looked up): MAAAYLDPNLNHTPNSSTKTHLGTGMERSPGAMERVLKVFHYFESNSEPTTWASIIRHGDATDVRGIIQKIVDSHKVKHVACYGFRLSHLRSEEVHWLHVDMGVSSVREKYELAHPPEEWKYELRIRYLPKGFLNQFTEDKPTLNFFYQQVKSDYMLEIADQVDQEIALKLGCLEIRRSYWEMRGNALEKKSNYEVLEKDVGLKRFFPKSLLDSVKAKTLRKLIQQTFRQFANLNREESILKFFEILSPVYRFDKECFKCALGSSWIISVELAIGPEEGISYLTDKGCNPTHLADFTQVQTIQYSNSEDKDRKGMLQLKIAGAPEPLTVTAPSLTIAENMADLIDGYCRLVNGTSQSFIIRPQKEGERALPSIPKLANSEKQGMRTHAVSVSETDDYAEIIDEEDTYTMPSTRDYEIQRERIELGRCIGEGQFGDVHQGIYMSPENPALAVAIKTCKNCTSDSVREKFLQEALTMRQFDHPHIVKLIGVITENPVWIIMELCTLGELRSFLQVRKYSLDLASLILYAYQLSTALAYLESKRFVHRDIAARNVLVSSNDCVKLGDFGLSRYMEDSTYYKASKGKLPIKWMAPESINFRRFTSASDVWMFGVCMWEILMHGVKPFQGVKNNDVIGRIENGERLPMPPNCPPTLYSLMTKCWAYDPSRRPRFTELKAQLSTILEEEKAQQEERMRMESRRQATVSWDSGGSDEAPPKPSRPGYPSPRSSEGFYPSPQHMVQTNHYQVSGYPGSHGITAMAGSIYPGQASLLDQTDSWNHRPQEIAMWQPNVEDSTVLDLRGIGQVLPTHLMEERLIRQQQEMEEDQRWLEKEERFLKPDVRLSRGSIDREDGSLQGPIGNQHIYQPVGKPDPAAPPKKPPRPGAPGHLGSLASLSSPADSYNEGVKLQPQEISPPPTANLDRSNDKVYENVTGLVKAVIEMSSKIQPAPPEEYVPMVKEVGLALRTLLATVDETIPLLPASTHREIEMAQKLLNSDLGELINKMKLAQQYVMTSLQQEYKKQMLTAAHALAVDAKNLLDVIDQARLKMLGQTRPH
GALR2 blocker: antagonists of human galanin receptor 2 (GALR2); O43603; GALR2-expressing cells, antagonist mode; inhibition, % at 4 µM; actives 0.39% (n = 140,000); in the data active = inhibition above about 27%;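 also: cells stimulated with galanin 1-16 at roughly its EC80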
SDO1 yeast rescue: restores growth of sdo1-depleted yeast; AID 817; actives 0.21% (n = 140,000); z-score at 10 µM; S. cerevisiae sdo1-depleted JHY4D growth rescue, OD600 30 h; stronger effect = higher value; pdr5 snq2 efflux-pump mutant strain;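 active = z-score above 3 at both the 24 hr and the 30 hr optical density reads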
Each line names hits and unclear results; the compound was inactive in the other large screens. Only some compounds are listed: those with a hit (about 1.9% of all), similar ones and a draw of the others.

COc1ccccc1N=c1oc2cc(O)ccc2cc1C(=O)NCC1CCCO1 (stereo not given)	GALR2 agonist 29
O=S(=O)(c1ccc(N2CCC(c3ccc(Cl)cc3)=N2)cc1)N(CCO)CCO	S1P2 ag 111, GALR2 agonist 90
CN1C(=O)/C(=C/c2ccc(-c3ccccc3[N+](=O)[O-])o2)SC1=Nc1ccc(Cl)c(C(=O)O)c1	none (no result: S1P2 ag, S1P2 antag, FAK blocker)
COCCn1c(C)cc(/C=C2/NC(=O)N(c3ccc(Cl)cc3)C2=O)c1C	GALR2 agonist 7.1 (no result: S1P2 ag, S1P2 antag, FAK blocker)
Cc1ccc(NC(=O)c2cc(C(=O)c3cc(Cl)ccc3O)cn(-c3ccc(C)cc3)c2=O)cc1	none (no result: S1P2 ag, S1P2 antag, FAK blocker)
COc1cccc2c1C(=O)c1c(O)c3c(c(O)c1C2=O)C[C@@](O)(C(C)=O)C[C@@H]3O[C@H]1C[C@H](N)[C@H](O)[C@H](C)O1	GALR2 blocker 98 (no result: S1P2 ag, S1P2 antag, FAK blocker)
CCOC(=O)c1nc(S(C)(=O)=O)ncc1Cl	GALR2 blocker 35.7
CCn1c2ccc(Cl)cc2c2nc3ccccc3nc21	S1P2 ag 43
CC(NC(=O)c1cccs1)c1n[nH]c(=S)n1C (stereo not given)	none (no result: S1P2 ag, S1P2 antag, FAK blocker)
O=C(NC1=NCCS1)C1CC2CCC1C2 (stereo not given)	S1P2 ag 18
Cc1ccc(Oc2c(C(N)=O)cc([N+](=O)[O-])cc2[N+](=O)[O-])cc1	none (no result: S1P2 ag, S1P2 antag, FAK blocker)
Cc1cc(-c2nnc(SCC(=O)NC3CCCC3)o2)no1	S1P2 ag 70
Cc1c(C(=O)Nc2ccc(OC(F)(F)F)cc2)sc2nc3n(c(=O)c12)CCC3	S1P2 antag 58
CCn1cc(/C=N\NC(=O)C2(C)CC2(Cl)Cl)c(C)n1 (stereo not given)	none (no result: S1P2 ag, S1P2 antag, FAK blocker)
COCCCNC(=O)c1sc2ncnc(N3CCc4ccccc4C3)c2c1C	FAK blocker 23
CCn1cc(C(=O)NCc2ccc(C)o2)c2cc(OC)c(OC)cc2c1=O	S1P2 ag 17
NC(=S)c1cc2ccc(O)cc2oc1=O	S1P2 ag 38, GALR2 agonist 14
CC(C)NC(=O)c1cccc(Br)c1	none
CCn1cc(C(=O)Nc2cccc(NC(C)=O)c2)c2cc(OC)c(OC)cc2c1=O	none
CCCc1nc(N)c(C#N)c(N)c1C#N	S1P2 ag 17.4
O=C(CCCn1c(=S)[nH]c2cc3c(cc2c1=O)OCO3)N1CCN(c2ccccc2F)CC1	S1P2 ag 31.5
N=c1c(C(=O)NCc2ccco2)cc2c(=O)n3ccccc3nc2n1CC1CCCO1 (stereo not given)	none (no result: SDO1 yeast rescue)
COc1cccc(N/C(SCc2ccccc2F)=C(/C#N)C(=O)NCc2cccs2)c1	none (no result: S1P2 ag, S1P2 antag, FAK blocker)
O=C(Cc1c[nH]c2ccccc12)Nc1nc2ccccc2[nH]1	S1P2 ag 608.7
COc1ccc(C(=O)OCC(=O)c2ccc(C3CCCCC3)cc2)cc1	none
CCCn1c2ccccc2c2nnc(SC(CC)C(=O)Nc3cc(C)on3)nc21 (stereo not given)	S1P2 ag 30
O=C(NCc1ccccc1C(F)(F)F)C1CC(c2ccccc2[N+](=O)[O-])=NO1 (stereo not given)	none
CN(Cc1ccccc1)Cc1nc2c(c(=O)n(C)c(=O)n2C)n1Cc1ccc(F)cc1	S1P2 ag 39
CN(C)CCCNS(=O)(=O)c1ccc(N2CCC(c3ccc(Cl)cc3)=N2)cc1	S1P2 ag 202, GALR2 agonist 132
CCn1c(C)cc(/C=C2\NC(=O)N(Cc3ccc(Cl)cc3)C2=O)c1C	none
Cc1ccc2[nH]c3c(N4CCN(Cc5ccccc5)CC4)ncnc3c2c1	S1P2 antag 59
CN(C)CCNc1oc(/C=C/c2ccccc2)nc1C#N	none (no result: S1P2 ag, S1P2 antag, FAK blocker)
Cc1ccc(C)c2[nH]c(=O)c(CN(Cc3cccs3)C(=S)NCc3ccco3)cc12	none (no result: S1P2 ag, S1P2 antag, FAK blocker)
CCn1cc(C(=O)Nc2nnc(C)s2)c(=O)c2cc(F)c(N3CCN(C(=O)c4ccco4)CC3)cc21	none (no result: SDO1 yeast rescue)
Cc1cc(C(=O)Cn2nc(C(=O)O)c3ccccc3c2=O)c(C)n1-c1ccc(F)cc1	none (no result: S1P2 ag, S1P2 antag, FAK blocker)
CCOc1ccc(C2OC34CCCCC3C(C#N)(C#N)C2(C#N)C(=N)O4)cc1OC (stereo not given)	SDO1 yeast rescue 5.69
S=C(Cc1cccnc1)N1CCOCC1	none (no result: S1P2 ag, S1P2 antag, FAK blocker)
CC(C)(C)c1ccc(C(=O)NNC(=O)c2cccc(Br)c2)cc1	S1P2 ag 23
CCOC(=O)c1cc2ccc(OC)cc2oc1=O	none
C/C(=N/NC(=O)c1ccncc1)c1cc2ccc(O)cc2oc1=O	GALR2 agonist 7.5 (no result: S1P2 ag, S1P2 antag, FAK blocker)
CS(=O)(=O)c1ncc(Cl)c(C(=O)Nc2ccc(N3CCOCC3)cc2)n1	GALR2 blocker 29 (no result: S1P2 ag, S1P2 antag, FAK blocker)
COc1ccc(NC(=O)c2cccc(C#N)c2)cc1NS(=O)(=O)c1ccc(F)cc1	none (no result: S1P2 ag, S1P2 antag, FAK blocker)
COC(=O)c1c2c(nc3ccccc13)CCC2	none
COc1ccccc1-c1nnc2sc(-c3ccc(N(C)C)cc3)nn12	GALR2 blocker 29.4 (no result: S1P2 ag, S1P2 antag, FAK blocker)
COC(=O)c1ccccc1NC(=S)N(Cc1ccc2c(c1)OCO2)Cc1cc2ccc(OC)cc2[nH]c1=O	none (no result: S1P2 ag, S1P2 antag, FAK blocker)

Source: PubChem
